Values joined by “and” are separate entries in the source; they are usually repeats but may differ in a detail not shown here. Equal values may be shown once. Out of some 5,500 compounds screened, about 2,000 (36%) were called active. Not shown: some 18% with an inconclusive outcome. Cut-off read from the data, not from the text of the source: active = normalized growth mostly below about 0.91 (no sharp cut-off); inconclusive = no clear call, values can overlap the other calls; inactive = mostly above about 0.92. The list shows a part of the results.
Assay: chemical genetic growth profiling, strain panel (AID 1159580);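 note: tested at 20 µM; growth read once vehicle control cultures reached saturation at 30 °C; 1 = growth at the plate median or of vehicle wells; lower values mean less growth of the strain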
Details: S. cerevisiae deletion strains, growth OD

Measured: normalized growth

CN(C(=O)CN(CCO)CC(=O)N(C)C(C)(C)Cc1ccccc1)C(C)(C)Cc1ccccc1
inactive: locus YAL021C, strain ccr4, active compounds read low 1.01 | locus YAL026C, strain drs2, active compounds read low 1.02 | locus YAL030W, strain snc1, active compounds read low 1 | locus YBL061C, strain skt5, active compounds read low 1.01 | locus YBR009C, strain hhf1, active compounds read low 1.01 | locus YBR021W, strain FUR4, active compounds read low 0.985 | locus YBR023C, strain chs3, active compounds read low 1.01 | locus YBR171W, strain sec66, active compounds read low 1.04 | locus YBR229C, strain ROT2, active compounds read low 0.993 | locus YBR231C, strain swc5, active compounds read low 1 | locus YBR279W, strain paf1, active compounds read low 1.01 | locus YCL011C, strain gbp2, active compounds read low 1.01 | locus YCL016C, strain dcc1, active compounds read low 1.01 | locus YCL029C, strain bik1, active compounds read low 0.97 | locus YCL061C, strain MRC1, active compounds read low 1.02 | locus YCL069W, strain vba3, active compounds read low 1.01 | locus YCR088W, strain abp1, active compounds read low 1.01 | locus YDL005C, strain med2, active compounds read low 1 | locus YDL035C, strain GPR1, active compounds read low 0.954 | locus YDL040C, strain nat1, active compounds read low 1 | locus YDL074C, strain BRE1, active compounds read low 0.978 | locus YDL101C, strain DUN1, active compounds read low 1 | locus YDL134C, strain PPH21, active compounds read low 0.983 | locus YDL185W, strain tfp1, active compounds read low 0.954 | locus YDL192W, strain arf1, active compounds read low 0.98 | locus YDR001C, strain nth1, active compounds read low 1.01 | locus YDR069C, strain doa4, active compounds read low 1.01 | locus YDR101C, strain arx1, active compounds read low 1 | locus YDR137W, strain rgp1, active compounds read low 1.07 | locus YDR159W, strain sac3, active compounds read low 0.998 | locus YDR162C, strain NBP2, active compounds read low 0.957 | locus YDR195W, strain ref2 0.995 | locus YDR297W, strain sur2, active compounds read low 1 | locus YDR318W, strain mcm21, active compounds read low 0.979 | locus YDR334W, strain swr1, active compounds read low 1.02 | locus YDR335W, strain msn5, active compounds read low 1.01 | locus YDR388W, active compounds read low 0.979 | locus YDR392W, strain spt3, active compounds read low 0.981 | locus YDR502C, strain sam2, active compounds read low 0.981 | locus YEL003W, strain gim4, active compounds read low 1.01 | locus YEL037C, strain rad23, active compounds read low 1.02 | locus YEL061C, strain CIN8 (second series), active compounds read low 1.02 | locus YEL061C, strain CIN8, active compounds read low 0.997 | locus YER015W, strain faa2, active compounds read low 1.02 | locus YER016W, strain bim1, active compounds read low 1.03 | locus YER110C, active compounds read low 0.976 | locus YER111C, strain swi4, active compounds read low 1.02 | locus YER155C, strain BEM2 (second series), active compounds read low 1.02 | locus YER155C, strain BEM2, active compounds read low 0.994 | locus YER167W, strain BCK2, active compounds read low 0.987 | locus YFR010W, strain ubp6, active compounds read low 1.01 | locus YGL078C, strain dbp3, active compounds read low 0.983 | locus YGL086W, strain mad1, active compounds read low 0.979 | locus YGL167C, strain pmr1, active compounds read low 1.01 | locus YGL173C, strain kem1, active compounds read low 1.02 | locus YGL227W, strain vid30, active compounds read low 1.02 | locus YGL240W, strain doc1, active compounds read low 0.986 | locus YGL248W, strain PDE1, active compounds read low 1.01 | locus YGL253W, strain hxk2, active compounds read low 1.03 | locus YGR078C, strain PAC10, active compounds read low 1 | locus YGR135W, strain pre9, active compounds read low 0.973 | locus YGR229C, strain SMI1, active compounds read low 0.98 | locus YGR252W, strain gcn5, active compounds read low 1.01 | locus YHR013C, strain ard1, active compounds read low 1.04 | locus YHR027C, strain rpn1, active compounds read low 1.02 | locus YHR030C, strain SLT2, active compounds read low 0.985 and 0.989 | locus YHR079C, strain IRE1 (second series), active compounds read low 0.975 | locus YHR079C, strain IRE1, active compounds read low 0.98 | locus YHR094C, strain hxt1, active compounds read low 0.99 | locus YHR129C, strain ARP1, active compounds read low 0.992 | locus YHR142W, strain chs7, active compounds read low 1.02 | locus YHR200W, strain rpn10, active compounds read low 0.971 | locus YIL066C, strain RNR3, active compounds read low 0.996 | locus YIL073C, strain SPO22, active compounds read low 1.14 | locus YIL125W, strain kgd1, active compounds read low 0.988 | locus YIR030C, strain dcg1, active compounds read low 0.976 | locus YJL092W, strain hpr5, active compounds read low 1.01 | locus YJL095W, strain BCK1 (second series), active compounds read low 1.01 | locus YJL095W, strain BCK1, active compounds read low 1.01 | locus YJL115W, strain asf1, active compounds read low 1.02 | locus YJL129C, strain trk1, active compounds read low 1.02 | locus YJL134W, strain LCB3, active compounds read low 0.986 | locus YJL154C, strain vps35, active compounds read low 1.01 | locus YJL164C, strain tpk1, active compounds read low 1 | locus YJL166W, strain qcr8, active compounds read low 1.01 | locus YJL168C, strain set2, active compounds read low 0.989 | locus YJL187C, strain SWE1 (second series), active compounds read low 1.01 | locus YJL187C, strain SWE1, active compounds read low 1.01 | locus YJR043C, strain POL32, active compounds read low 0.962
